# Results from PubChem BioAssay (NCI).
# “And” between values parts separate entries of the source, which are not always exact repeats. Equal values may be shown once. Compounds without any hit were thinned out: in the full panel of roughly 83,000, 20% have a hit.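 Step 1: grow cells in 96-well plates. Step 2: add test compound at a single concentration. Step 3: incubate 48 h. Step 4: record percent growth.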 The source made the active and inactive calls. Rule for the calls: active = growth percent below 10; inactive = the rest.
# How the values were obtained:
# Assay in all cases: NCI-60 one-dose screen, 48 h (100 = growth as untreated, 0 = no growth, -100 = all killed)
# Details in all cases: 10 µM unless noted
# EKVX NSCLC = system: EKVX NSCLC
# SN12C renal = system: SN12C renal
# UO-31 renal = system: UO-31 renal
# TK-10 renal = system: TK-10 renal
# ACHN renal = system: ACHN renal
# CAKI-1 renal = system: CAKI-1 renal
# A498 renal = system: A498 renal
# CCRF-CEM leukemia = system: CCRF-CEM leukemia
# MOLT-4 leukemia = system: MOLT-4 leukemia
SMILES,growth (EKVX NSCLC),growth (SN12C renal),growth (UO-31 renal),growth (TK-10 renal),growth (ACHN renal),growth (CAKI-1 renal),growth (A498 renal),growth (CCRF-CEM leukemia),growth (MOLT-4 leukemia)
COc1cc(-c2nc(-c3ccccc3)[nH]c2-c2ccnc(NCCCNS(=O)(=O)c3ccc(C(F)(F)F)cc3)n2)ccc1Cl,30% (inactive) and 44.9% (inactive),49.4% (inactive) and 49.5% (inactive),46.5% (inactive) and 35.4% (inactive),79.1% (inactive) and 61.2% (inactive),33.3% (inactive) and 32.6% (inactive),31.2% (inactive) and 35.4% (inactive),40% (inactive) and 64.3% (inactive),6.64% (active) and 21.7% (inactive),-4.06% (active) and 16.3% (inactive)
CN1CCN(Cc2ccc(NC(=O)c3cncc(C#Cc4cnc5ccc(OCC(F)F)nn45)c3)cc2C(F)(F)F)CC1,-69.1% (active),-75.2% (active),-95.8% (active),-84.4% (active),-98.3% (active),-95.9% (active),-91.7% (active),2.09% (active),-21.7% (active)
Cc1ccc2c(n1)C(=O)C(Cl)=C(Nc1ccc(C(F)(F)F)cc1)C2=O,77.2% (inactive),91.8% (inactive),-85.2% (active),85.4% (inactive),-98.4% (active),44.4% (inactive),79% (inactive),2.47% (active),8.71% (active)
CN1CCN(Cc2ccc(NC(=O)c3cncc(C#Cc4cnc(N)nc4)c3)cc2C(F)(F)F)CC1,43.9% (inactive),11.5% (inactive),4.98% (active),17.4% (inactive),7.78% (active),–,-17.2% (active),30.9% (inactive),21.9% (inactive)
Clc1cccc(/C=N/Nc2nc(N/N=C/c3cccc(Cl)c3)nc(N3CCCCC3)n2)c1,78.4% (inactive),92.4% (inactive),76.7% (inactive),106% (inactive),101% (inactive),92.4% (inactive),92.2% (inactive),75% (inactive),68.7% (inactive)
O=C(CSc1cc[n+](CCCCO)c2ccccc12)n1ccc2ccccc21,89.3% (inactive),103% (inactive),63.6% (inactive),155% (inactive),96.4% (inactive),81.9% (inactive),114% (inactive),107% (inactive),95.8% (inactive)
O=S(=O)(NCCCNc1nccc(-c2[nH]c(-c3ccccc3)nc2-c2ccc(F)c(O)c2)n1)c1ccc(C(F)(F)F)cc1,69.7% (inactive),67.7% (inactive),91.4% (inactive),95.7% (inactive),58.7% (inactive),40.5% (inactive),28.3% (inactive),4.62% (active),17.2% (inactive)
Cn1cc(-c2nc(N)nnc2-c2c[nH]c3ccc(Br)cc23)c2cc(F)ccc21,78.5% (inactive),102% (inactive),58.8% (inactive),131% (inactive),78.5% (inactive),67.8% (inactive),98.9% (inactive),83.2% (inactive),69.4% (inactive)
CCc1cccc2c3c(sc12)C(c1ccc(F)cc1)C(C#N)=C(/N=C/c1ccc(Cl)cc1)O3 (stereo not drawn),47.8% (inactive),32.4% (inactive),39.2% (inactive),93.5% (inactive),32.3% (inactive),41.5% (inactive),-10.4% (active),20.7% (inactive),25.4% (inactive)
CC(=O)OCCCCN1C=C/C(=C\C(=O)n2ccc3ccccc32)c2ccccc21,75% (inactive),108% (inactive),71.6% (inactive),147% (inactive),94.8% (inactive),79.8% (inactive),121% (inactive),102% (inactive),98% (inactive)
Cc1ccc(S(=O)(=O)NCCCNc2nccc(-c3[nH]c(-c4ccccc4)nc3-c3ccc(F)c(O)c3)n2)cc1,94.9% (inactive),99.2% (inactive),115% (inactive),–,85.8% (inactive),90.7% (inactive),76.3% (inactive),39.7% (inactive),39.2% (inactive)
Cc1ccc(NC(=O)/C=C/c2ccc(OCCCOc3ccc4c(C)cc(=O)oc4c3)cc2)cc1,83.1% (inactive),73.3% (inactive),39.6% (inactive),91.5% (inactive),17.7% (inactive),51% (inactive),45.2% (inactive),99.1% (inactive),103% (inactive)
COc1ccc(OC)c(NC(=O)CCCCCCNC(=O)C(O)(O)C(F)(F)F)c1,56% (inactive),58.9% (inactive),30.3% (inactive),12.9% (inactive),15.3% (inactive),25.2% (inactive),38.3% (inactive),23.5% (inactive),20% (inactive)
O=C1C(N2CCN(c3ccccc3)CC2)=C(Cl)C(=O)c2ncccc21,101% (inactive),58.2% (inactive),14.9% (inactive),123% (inactive),-3.31% (active),39.9% (inactive),104% (inactive),6.08% (active),9.67% (active)
Cc1ccc(-c2cc3nc(C(Cl)Cl)nc(-c4ccc(S(=O)(=O)N(C)C)cc4)n3n2)cc1,103% (inactive),50.7% (inactive),92.1% (inactive),107% (inactive),83.2% (inactive),–,101% (inactive),69.3% (inactive),75.6% (inactive)
CC(C)C(/C=C/c1[nH]ncc1-c1cc(Cl)ccc1O)N1CCOCC1 (stereo not drawn),95.9% (inactive),97.7% (inactive),70% (inactive),119% (inactive),92.8% (inactive),69.7% (inactive),81.7% (inactive),97.7% (inactive),86% (inactive)
Cc1nc(/N=C(N)/N=C(\N)c2cccc(Br)c2)sc1C,60.2% (inactive),47.3% (inactive),52.5% (inactive),83.3% (inactive),49.9% (inactive),48.6% (inactive),43.5% (inactive),34% (inactive),39.7% (inactive)
CC(C)(C)OC(=O)NCc1ccc(CNc2c([N+](=O)[O-])cnc3ccccc23)cc1,44.2% (inactive),75.9% (inactive),50.3% (inactive),80.4% (inactive),61.1% (inactive),67.1% (inactive),36.2% (inactive),59.8% (inactive),34.4% (inactive)
NC1[C@H]2CN(c3cnc(C(=O)Nc4cc(F)cc5cccnc45)cn3)C[C@@H]12 (stereo partly drawn),82.1% (inactive),69.8% (inactive),44.6% (inactive),87.7% (inactive),32.5% (inactive),49.9% (inactive),75.4% (inactive),30% (inactive),18.1% (inactive)
CN1CCN(c2ccc(Nc3nc(NCCNS(=O)(=O)c4ccccc4)c4sccc4n3)cc2)CC1,95.2% (inactive),95% (inactive),81.2% (inactive),142% (inactive),101% (inactive),76.4% (inactive),101% (inactive),105% (inactive),95.3% (inactive)

SMILES,growth (EKVX NSCLC),growth (SN12C renal),growth (UO-31 renal),growth (TK-10 renal),growth (ACHN renal),growth (CAKI-1 renal),growth (A498 renal),growth (CCRF-CEM leukemia),growth (MOLT-4 leukemia)
COc1ccc(/C=N/NC(=O)c2c(N)nn(C)c2Nc2ccccc2)cc1,69.7% (inactive),57.6% (inactive),51.2% (inactive),89.2% (inactive),50% (inactive),39.8% (inactive),33.1% (inactive),38.5% (inactive),49.4% (inactive)
N#Cc1cnc2ccc(-c3cnc4n[nH]nc4c3)cc2c1N1CCc2cc(F)c(Cl)cc21,3.17% (active),14.8% (inactive),2.18% (active),-11.4% (active),13.6% (inactive),6.12% (active),-11.8% (active),10.6% (inactive),-1.31% (active)
CN1CCN(Cc2ccc(NC(=O)c3cncc(C#Cc4cnc5ccc(OC6CCOCC6)nn45)c3)cc2C(F)(F)F)CC1,-73.8% (active),-78.8% (active),-92.3% (active),-89.6% (active),-100% (active),-97% (active),-92.5% (active),0.551% (active),3.74% (active)
Cn1cc(-c2cc3ncnc(Nc4ccc(CC(=O)Nc5nc(C(C)(C)C)cs5)cc4)c3s2)cn1,48% (inactive),23.6% (inactive),31.6% (inactive),44.7% (inactive),18.6% (inactive),7.53% (active),-4.34% (active),23.1% (inactive),16% (inactive)
COc1ccc(C(C)=C(c2ccc(OCCN3CCCCCC3)cc2)c2ccc(OCCN3CCCCCC3)cc2)cc1,1.68% (active),0.944% (active),-79.3% (active),27.1% (inactive),-57.8% (active),-45.9% (active),27.9% (inactive),0.672% (active),-5.35% (active)
O=c1c2ccccc2cc2n1CCN=C2c1ccccc1,101% (inactive),109% (inactive),78.6% (inactive),101% (inactive),96.9% (inactive),82.4% (inactive),89.4% (inactive),100% (inactive),102% (inactive)
C/C(=C(/C)C1CC1CCNC1CCC(NC(=O)OC(C)(C)C)CC1)c1ccccc1 (stereo not drawn),73.7% (inactive),76.2% (inactive),63.8% (inactive),108% (inactive),87.1% (inactive),53.6% (inactive),78% (inactive),54% (inactive),61.9% (inactive)
CCCCCCCCCC(=O)NC(C)(C)C(=O)N1CCC[C@H]1C(=O)N[C@@H](CC(C)C)C(=O)N[C@@](C)(CC)C(=O)N[C@@H](CCC(N)=O)C(=O)N[C@H](CCC(N)=O)C(=O)NC(C)(C)C(=O)NC(C)(C)C(=O)N[C@@H](CCC(N)=O)C(=O)N[C@H](CC(C)C)C(=O)N[C@H](CO)CC(C)C,-87.8% (active) and -64.6% (active),-86.4% (active) and -84.1% (active),-94% (active) and 26.4% (inactive),-70.9% (active) and 14.9% (inactive),-85.3% (active) and 18.4% (inactive),-67.5% (active) and 5.79% (active),-91.3% (active) and -31.5% (active),-72% (active) and -39.7% (active),-81.5% (active) and -26.1% (active)
COC(=O)N1CCN(CCNCc2ccc(NC(=O)c3ccc(C)c(C#Cc4cnc5cccnn45)c3)cc2C(F)(F)F)CC1,48.9% (inactive),39.8% (inactive),26.8% (inactive),68.9% (inactive),29.6% (inactive),20.2% (inactive),47.8% (inactive),10.8% (inactive),8.21% (active)
CC(Nc1ncnc2ccc(-c3cnc4cnccn34)cc12)c1ccccc1 (stereo not drawn),30.4% (inactive),51.9% (inactive),15.7% (inactive),20.9% (inactive),22.8% (inactive),27.6% (inactive),65.3% (inactive),61.1% (inactive),37.5% (inactive)
CCN(CC)S(=O)(=O)c1ccc(-c2nc(C(Cl)Cl)nc3cc(-c4ccc(F)cc4)nn23)cc1,32% (inactive),67.6% (inactive),27.6% (inactive),49.9% (inactive),0.483% (active),12% (inactive),56.2% (inactive),73.9% (inactive),56.6% (inactive)
Nc1cc(C(=O)N/N=C\c2ccc(OC(F)F)c(OC3CCCC3)c2)nn1CC(O)c1ccccc1 (stereo not drawn),104% (inactive),105% (inactive),76.5% (inactive),112% (inactive),105% (inactive),81.9% (inactive),100% (inactive),92.3% (inactive),78.5% (inactive)
CC1CCN(CC(=O)Nn2c(COc3ccccc3)nc3ccccc3c2=O)CC1,86.1% (inactive),96.3% (inactive),70.7% (inactive),125% (inactive),102% (inactive),71.2% (inactive),81.8% (inactive),89.4% (inactive),88.1% (inactive)
CNC(=O)c1cc(N2CCc3cc(NC(=O)Nc4ccc(N5CCOCC5)c(C(F)(F)F)c4)ccc32)ccn1,59.6% (inactive),15% (inactive),16.9% (inactive),80.8% (inactive),26.3% (inactive),44.3% (inactive),60% (inactive),25.1% (inactive),22.9% (inactive)
C#CCOc1cccc(-c2nc(N)nc(Nc3ccccc3SSc3ccccc3Nc3nc(N)nc(-c4cccc(OCC#C)c4)n3)n2)c1,37.3% (inactive),1.17% (active),-78.6% (active),134% (inactive),-76.4% (active),29.1% (inactive),73% (inactive),30.6% (inactive),44% (inactive)
CC1=C(C)C(=O)C(Nc2ccc3c(c2)OCCO3)=C(Br)C1=O,73.7% (inactive),99.7% (inactive),95.8% (inactive),135% (inactive),101% (inactive),102% (inactive),103% (inactive),13.2% (inactive),-7.79% (active)
C#CCn1cc(/C=N/Nc2nc(-c3ccc(Br)cc3)cs2)c2ccccc21,63.9% (inactive),95.1% (inactive),81.4% (inactive),162% (inactive),98% (inactive),106% (inactive),94.7% (inactive),101% (inactive),101% (inactive)
CNC(=O)c1cc(-n2ccc3cc(NC(=O)Nc4ccc(N5CCN(C)CC5)c(C(F)(F)F)c4)ccc32)ccn1,84.5% (inactive),94.6% (inactive),42% (inactive),121% (inactive),77.4% (inactive),85.8% (inactive),87.9% (inactive),7.32% (active),-12.8% (active)
CN(C)S(=O)(=O)c1ccc(-c2nc(C(Cl)Cl)nc3cc(-c4ccc(F)cc4)nn23)cc1,22.7% (inactive),24.3% (inactive),44.3% (inactive),29.5% (inactive),5.28% (active),3.68% (active),49.7% (inactive),21.7% (inactive),3.19% (active)
